The source of these data is PubChem BioAssay (NCI).

The panel holds about 83,000 compounds, 20% with a hit somewhere; the sample as a whole holds those more often.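 The test compound was applied at a single concentration to cells in 96-well plates for 48 hours, and percent growth was recorded.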 Values without a mark were called inactive. Activity calls are given as the source filed them. How the source made its calls: active means growth percent below 10; inactive means the rest.

Assay in all cases: NCI-60 one-dose screen, 48 h (100 = growth as untreated, 0 = no growth, -100 = all killed)
The test system of assay [1] is EKVX NSCLC. The note with it: 10 µM unless noted.
In assay [2] the test system is SN12C renal. The note with it: 10 µM unless noted.
Assay [3] deals with UO-31 renal. The note with it: 10 µM unless noted.
The subject of assay [4] is TK-10 renal. The note with it: 10 µM unless noted.
Assay [5] deals with ACHN renal. The note with it: 10 µM unless noted.
Assay [6] concerns A498 renal. The note with it: 10 µM unless noted.
The subject of assay [7] is CCRF-CEM leukemia. The note with it: 10 µM unless noted.
For assay [8], the system named is OVCAR-8 ovarian. The note with it: 10 µM unless noted.
In assay [9] the test system is OVCAR-5 ovarian. The note with it: 10 µM unless noted.
The test system of assay [10] is OVCAR-4 ovarian. The note with it: 10 µM unless noted.
Assay [11] concerns SK-OV-3 ovarian. The note with it: 10 µM unless noted.
Assay [12] relates to IGROV1 ovarian. The note with it: 10 µM unless noted.
Assay [13] relates to HS 578T breast. The note with it: 10 µM.
The subject of assay [14] is NCI/ADR-RES ovarian. The note with it: 10 µM unless noted.
Assay [15] concerns MOLT-4 leukemia. The note with it: 10 µM unless noted.
Assay [16] relates to SR leukemia. The note with it: 10 µM unless noted.
For assay [17], the system named is RPMI-8226 leukemia. The note with it: 10 µM unless noted.
Assay [18] concerns OVCAR-3 ovarian. The note with it: 10 µM unless noted.
Assay [19] relates to CAKI-1 renal. The note with it: 10 µM unless noted.

`O=C(C(=O)c1cccnc1)c1cccnc1`: the growth in [1] is 110%; in [2], 107%; in [3], 105%; in [4], 158%; in assay [5], 110%; in assay [6], 55.6%. In addition, the growth was 120% in assay [7]; 82.6% in assay [8]; 100% in assay [9]; 101% in assay [10]; 136% in [11]; 31% in [12]. Further, the figures for the growth in [13] and in [14] were 99% and 97.5%, respectively.

Consider `COc1ccc(C(=O)c2cc(C)c(OC)c(C)c2)cc1OC(=O)CCl`, for which the growth in assay [1] was 44.9%; in assay [2] it was 31.4%; in [3] it was 45.8%; in assay [4], 62.6%; in assay [5], 21.4%; in [7], 8.68% (active). Further, the growth in assay [15] was 5.7% (active); in assay [16], 2.99% (active); in assay [17], 11.2%; in assay [8], 6.89% (active); in [9], 39.6%; in [10], 47.4%. Also, the growth in assay [11] was 20.6%; in assay [12], 25.7%; in [18] it was -15.5% (active); in assay [13] it was 44.4%; in assay [14], 7.11% (active).

For `NNC(=O)Cc1ccccc1`, the growth in assay [1] is 81.2%; in [2], 93.4%; in [3] it was 76.2%; in assay [5], 78.9%; in [6], 97.2%; in [7], 57.1%. The growth in assay [15] was 79.9%; in assay [16], 88.9%; in [17], 88.4%; in [8] it was 87.6%; in assay [9] it was 77.1%; in [10], 97.4%. The growth in assay [11] is 78.4%; in assay [12], 97.5%; in assay [18], 96%; in assay [13], 95.7%; in assay [14], 72.2%.

`O=C1/C(=C\c2cccn2Cc2ccc(Cl)cc2)c2ccccc2N1c1c(Cl)cccc1Cl`: the growth was 62.2% in [1]; 63% in assay [3]; 87.6% in assay [4]; 65.7% in assay [5]; 75% in assay [19]; 98% in [6]. For the same compound, the growth in assay [7] was 82.4%; in assay [15], 75.1%; in [16], 75.3%; in assay [17], 76.1%; in assay [8] it was 85.2%; in assay [9] it was 86.8%. In addition, the growth was 40.2% in assay [10]; 86.7% in assay [11]; 63% in assay [12]; 82.3% in [18]; 97.2% in assay [13]; 78.3% in [14].

With `O=C(CCc1nc2sc3c(c2c(=O)[nH]1)CCC3)NCc1cn(-c2ccccc2)nc1-c1ccccc1`, the growth is 92% in [1]; 98.5% in [3]; 89.4% in assay [4]; 81.1% in assay [5]; 92.5% in [19]; 66.4% in [6]. Moreover, the growth in assay [7] is 61%; in [15], 59.6%; in assay [16] it was -18% (active); in assay [17], 90%; in assay [8], 44.3%; in assay [9], 86.2%. For the same compound, the growth was -48% (active) in [10]; 68.5% in assay [11]; 93% in [12]; 16.9% in [18]; 48.4% in assay [13]; 69.5% in assay [14].

As for `CC(C)(C)CC(C)(C)NCc1cc(C(C)(C)C)cc(CNC(C)(C)CC(C)(C)C)c1O`, the growth in [1] was 37.2%; in assay [2], 69.3%; in assay [3] it was 27.4%; in assay [5], 37.4%; in assay [19] it was 55.3%; in [6], 64.9%. Moreover, the growth in assay [7] is 49.3%; in assay [15], 30.3%; in assay [16], 1.23% (active); in assay [17] it was 8.02% (active); in [8], 86.4%; in assay [9], 68.6%. The growth in assay [11] is 81.3%; in [12], 61.1%; in [13] it was 67.6%; in assay [14], 55%.

In the case of `CCc1ccc2c(c1)N(CCO)C1=C(C(=O)OC1)C2c1cccc(Br)c1` (stereo not drawn), the growth in [1] is 47.4%; in assay [2], 53.5%; in [3], 34%; in [4], 45.4%; in assay [19], 26.1%; in assay [6] it was 2.81% (active). For the same compound, the growth in [7] was 11.9%; in [15], 19.3%; in assay [16], 28.6%; in [17], 24.7%; in assay [8], 33.7%; in assay [9], 36.4%. Also, the growth in assay [10] was 59.9%; in [11] it was 28.1%; in assay [12], 39.3%; in [18], -10.6% (active); in assay [13], 3.25% (active); in assay [14], 9.74% (active).

For `CC(=O)OC1Oc2cc(C)c(C)cc2-c2oc(=O)c(-c3cc4ccccc4oc3=O)cc21` (stereo not drawn), the growth was 115% in assay [1]; 114% in [2]; 96.2% in [3]; 156% in assay [4]; 71.9% in [5]; 94% in [7]. In addition, the growth in [8] was 101%; in [9], 97.6%; in assay [10], 97.2%; in assay [11], 89.4%; in [12] it was 73.8%; in assay [13] it was 423%. Moreover, in assay [14], the growth is 94.7%.

For the compound `O=c1cc(N2CCOCC2)oc2c(-c3ccc4c(c3)OCCO4)csc12`, the growth was 9.76% (active) in assay [1]; 20.2% in [2]; 1% (active) in assay [3]; -14.5% (active) in [4]; -41% (active) in assay [6]; 28% in assay [7]. For the same compound, the growth is 4.69% (active) in assay [15]; 13.9% in assay [16]; -0.399% (active) in assay [17]; 13.8% in assay [8]; 18.1% in assay [9]; 11.5% in assay [10]. The growth was -17.3% (active) in assay [11]; -9.54% (active) in [12]; 19.1% in [18]; -7.53% (active) in assay [13]; 16.5% in [14].
